13 molecules from PubChem BioAssay (NCATS) can be followed below.

Records with an inconclusive call do not appear. Unmarked numbers belong to inactive results. Calls of active or inactive are those of the source. Calls come from the whole dose curve; as a rule, active = well fitted cell-killing curve with a large enough effect; inconclusive = small, poorly fitted or top-dose-only effect, or effect the other way; inactive = no such curve, though single readings can be large or run the other way.

Assay [1] is described as follows: Quantitative High-Throughput drug screen in 47 multiple myeloma cell lines against the NCATS MIPE library collection: KMS28PE_JCRB cell viability assay (AID 1918983). Note: nearly all actives have a fitted effect of over 35% in size. In outline: (§1)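 Viability after 48 h drug exposure was measured as ATP-dependent luminescence. Cells, 500 per well, sat at 37 °C under 5% CO2; DMSO wells set 100%, media-only wells 0%.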
A short description of assay [2]: Quantitative High-Throughput drug screen in 47 multiple myeloma cell lines against the NCATS MIPE library collection: KMS34_JCRB cell viability assay (AID 1918985). Note: nearly all actives have a fitted effect of over 40% in size. In outline: as §1
The nature of assay [3]: Quantitative High-Throughput drug screen in 47 multiple myeloma cell lines against the NCATS MIPE library collection: OCIMY7_PLB cell viability assay (AID 1918987). Note: nearly all actives have a fitted effect of over 65% in size. The method, boiled down: as §1
The nature of assay [4]: Quantitative High-Throughput drug screen in 47 multiple myeloma cell lines against the NCATS MIPE library collection: OCIMY5_PLB cell viability assay (AID 1918988). Note: nearly all actives have a fitted effect of over 65% in size. In outline: as §1
Assay [5] is described as follows: Quantitative High-Throughput drug screen in 47 multiple myeloma cell lines against the NCATS MIPE library collection: OPM1_PLB cell viability assay (AID 1918989). Note: nearly all actives have a fitted effect of over 40% in size. In outline:
as §1

The nature of assay [6]: Quantitative High-Throughput drug screen in 47 multiple myeloma cell lines against the NCATS MIPE library collection: SKMM1_PLB cell viability assay (AID 1919863). For viability: series mostly up to about 46 µM. Note: nearly all actives have a fitted effect of over 35% in size. The following applies: SKMM1 myeloma viability, CellTiter-Glo ATP, 48 h; viability: active compounds read low. The method, boiled down:
as §1

The nature of assay [7]: Quantitative High-Throughput drug screen in 47 multiple myeloma cell lines against the NCATS MIPE library collection: U266_ATCC cell viability assay (AID 1919864). Note: nearly all actives have a fitted effect of over 35% in size. The method, boiled down:
as §1

A short description of assay [8]: Quantitative High-Throughput drug screen in 47 multiple myeloma cell lines against the NCATS MIPE library collection: XG6_PLB cell viability assay (AID 1919865). Note: nearly all actives have a fitted effect of over 40% in size. In outline: as §1
The nature of assay [9]: Quantitative High-Throughput drug screen in 47 multiple myeloma cell lines against the NCATS MIPE library collection: XG1_PLB cell viability assay (AID 1919866). Note: nearly all actives have a fitted effect of over 35% in size. In outline: as §1
Assay [10] in a line: Quantitative High-Throughput drug screen in 47 multiple myeloma cell lines against the NCATS MIPE library collection: VP6_DJ cell viability assay (AID 1919867). Note: nearly all actives have a fitted effect of over 40% in size. In outline: as §1
The nature of assay [11]: Quantitative High-Throughput drug screen in 47 multiple myeloma cell lines against the NCATS MIPE library collection: UTMC2_PLB cell viability assay (AID 1919868). Note: nearly all actives have a fitted effect of over 55% in size. In outline: as §1
A short description of assay [12]: Quantitative High-Throughput drug screen in 47 multiple myeloma cell lines against the NCATS MIPE library collection: PCM6_Riken cell viability assay (AID 1919870). Note: nearly all actives have a fitted effect of over 30% in size. The method, boiled down: as §1
Assay [13] in a line: Quantitative High-Throughput drug screen in 47 multiple myeloma cell lines against the NCATS MIPE library collection: RPMI8226_ATCC cell viability assay (AID 1919871). Note: nearly all actives have a fitted effect of over 30% in size. In outline:
as §1

Assay [14] can be described thus: Quantitative High-Throughput drug screen in 47 multiple myeloma cell lines against the NCATS MIPE library collection: OPM2_DSMZ cell viability assay (AID 1919872). Note: nearly all actives have a fitted effect of over 30% in size. The method, boiled down: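 Luminescent ATP measurement with CellTiter-Glo gives viability, scaled between DMSO-only wells (100%) and media-only wells (0%). Cells, 500 per well, faced library compounds for 48 hours at 37C.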

A short description of assay [15]: Quantitative High-Throughput drug screen in 47 multiple myeloma cell lines against the NCATS MIPE library collection: KMS11_JCRBsus cell viability assay (AID 1919873). Note: nearly all actives have a fitted effect of over 50% in size. The method, boiled down: as §1
Assay [16] is described as follows: Quantitative High-Throughput drug screen in 47 multiple myeloma cell lines against the NCATS MIPE library collection: KMS28BM_JCRB cell viability assay (AID 1919874). Note: nearly all actives have a fitted effect of over 35% in size. In outline:
as §1

Assay [17] in a line: Quantitative High-Throughput drug screen in 47 multiple myeloma cell lines against the NCATS MIPE library collection: L363_DSMZ cell viability assay (AID 1918984). Note: nearly all actives have a fitted effect of over 40% in size. The method, boiled down: as §1
Assay [18] in a line: Quantitative High-Throughput drug screen in 47 multiple myeloma cell lines against the NCATS MIPE library collection: PE2_PLB cell viability assay (AID 1919869). Note: nearly all actives have a fitted effect of over 35% in size. In outline:
as §1
Potency is the fitted concentration of half-maximal effect.

For the molecule `CC(C)(C)NC(=O)[C@H]1CC[C@H]2[C@@H]3CC[C@H]4NC(=O)C=C[C@]4(C)[C@H]3CC[C@]12C`, the Potency result in assay [1], in assay [2], in [13], in assay [14], in [15] and in assay [16] was “inactive” throughout. Moreover, the Potency was 332 nM (active) in assay [3]; 590 nM (active) in assay [4]; 2640 nM (active) in assay [5]; 743 nM (active) in assay [7]; 132 nM (active) in assay [8]; 235 nM (active) in [9]. Further, the values for the Potency in [10], in assay [11] and in assay [12] were 662 nM (active), 1660 nM (active) and 590 nM (active), respectively. Moreover, in assay [6], the viability was 142%.
`O=NN(CCCl)C(=O)NC1CCCCC1`: the Potency entry in [1], in [17], in [2], in [5], in assay [7] and in [8] was “inactive” in each case. The Potency entry in [9], in assay [10], in assay [11], in assay [18], in assay [12] and in assay [15] was “inactive” each time.
For `CC(C)C[C@H](NC(=O)[C@H](CCc1ccccc1)NC(=O)CN1CCOCC1)C(=O)N[C@@H](Cc1ccccc1)C(=O)N[C@@H](CC(C)C)C(=O)[C@@]1(C)CO1`, the Potency is 3 nM (active) in assay [1]; 1 nM (active) in [17]; 5.9 nM (active) in [2]; 11.8 nM (active) in [3]; 3.3 nM (active) in assay [4]; 9.3 nM (active) in [5]. The Potency in assay [7] was 4.7 nM (active); in assay [8] it was 1 nM (active); in assay [9], 1 nM (active); in [10] it was 1 nM (active); in assay [11], 1 nM (active); in [12] it was 1 nM (active). Besides, the Potency in assay [13] was 16.6 nM (active); in [14], 16.6 nM (active); in assay [15], 5.3 nM (active); in assay [16], 5.3 nM (active).
In the case of `CC[C@H](NC(C)C)[C@H](O)c1ccc(O)c2[nH]c(=O)ccc12`, the Potency result in [1], in assay [17], in [5], in assay [7], in assay [8] and in assay [11] was “inactive” in each case. In addition, the Potency entry in assay [12], in [14] and in assay [16] was “inactive” throughout. Further, in assay [4], the Potency was 83.3 nM (active).
Take `N=C(N)c1ccc(OCCCCCOc2ccc(C(=N)N)cc2)cc1`: the Potency in assay [1] was 14800 nM (active); in [2] it was 20900 nM (active); in [3], 2350 nM (active); in assay [4], 14800 nM (active); in assay [5], 11800 nM (active); in assay [6] it was 20900 nM (active). Moreover, the Potency in [7] is 23500 nM (active); in [8] it was 16600 nM (active); in assay [9] it was 4690 nM (active); in assay [10], 2090 nM (active); in [12], 5900 nM (active); in assay [13] it was 5900 nM (active). Also, the Potency in assay [16] was 5900 nM (active).
Take `CN1CCCC(n2nc(Cc3ccc(Cl)cc3)c3ccccc3c2=O)CC1` (stereo not given): the Potency in [1] was 13200 nM (active); in [17], 9350 nM (active); in assay [2], 10500 nM (active); in [3] it was 1180 nM (active); in assay [4], 1180 nM (active); in assay [5], 2640 nM (active). Further, the Potency in assay [7] was 2640 nM (active); in assay [8] it was 1050 nM (active); in [10], 1480 nM (active); in [18], 7430 nM (active); in assay [12] it was 3320 nM (active); in [15], 1320 nM (active). Besides, in assay [16], the Potency was 372 nM (active).
On to `CCN1CCCC1CNC(=O)c1cc(S(N)(=O)=O)ccc1OC` (stereo not given), for which the Potency entry in [1], in [17], in assay [2], in [5], in assay [8] and in assay [13] was “inactive” throughout. The Potency result in assay [15] and in assay [16] was “inactive” each time. In addition, the Potency in assay [10] was 5900 nM (active).
On to `COc1cc(NS(=O)(=O)c2ccc(N)cc2)nc(OC)n1`, for which the Potency entry in assay [1], in [17], in assay [3], in assay [5], in assay [7] and in [8] was “inactive” throughout. Also, the Potency result in assay [18], in assay [12], in [13], in [14], in assay [15] and in [16] was “inactive” in each case.
In the case of `CCOC(=O)c1ccc(OC(=O)CCCCCN=C(N)N)cc1`, the Potency result in [1], in assay [17], in [2], in assay [5], in [7] and in assay [8] was “inactive” throughout. The Potency result in assay [9], in assay [10], in assay [18], in [12], in assay [14] and in assay [15] was “inactive” in each case. The Potency result in assay [16] was “inactive”. Further, the viability in [6] was 127%.
For `CN(C)c1ccc(C(=C2C=CC(=[N+](C)C)C=C2)c2ccc(N(C)C)cc2)cc1`, the Potency in [1] was 105 nM (active); in assay [2], 105 nM (active); in [3] it was 18.7 nM (active); in assay [4], 74.3 nM (active); in assay [5] it was 11.8 nM (active); in assay [6] it was 66.2 nM (active). In addition, the Potency was 1050 nM (active) in assay [7]; 83.3 nM (active) in assay [8]; 29.6 nM (active) in [10]; 1 nM (active) in [11]; 16.6 nM (active) in [18]; 37.2 nM (active) in [12]. The Potency in [13] was 93.5 nM (active); in assay [15], 26.4 nM (active); in assay [16], 74.3 nM (active).
Take `COc1nc(N)nc2c1ncn2[C@@H]1O[C@H](CO)[C@@H](O)[C@@H]1O`: the Potency entry in assay [1], in assay [17], in assay [4], in assay [5], in assay [8] and in assay [10] was “inactive” in each case. Also, the Potency result in assay [12], in assay [13], in [15] and in assay [16] was “inactive” throughout. In addition, in assay [6], the viability was 124%. Moreover, the Potency was 16600 nM (active) in assay [7] and 469 nM (active) in assay [14].
Turning to `CCc1cc(C(N)=S)ccn1`, the Potency entry in [1], in assay [17], in assay [2], in assay [5], in [8] and in [9] was “inactive” in each case. The Potency result in [12], in assay [13], in assay [15] and in assay [16] was “inactive” in each case.
Consider `CNS(=O)(=O)CCc1ccc2[nH]cc(C3CCN(C)CC3)c2c1`, for which the Potency entry in [1], in assay [12], in assay [15] and in assay [16] was “inactive” throughout. Also, the Potency in [17] was 23500 nM (active); in assay [3], 332 nM (active); in assay [4], 1180 nM (active); in assay [5], 5260 nM (active); in [6], 4180 nM (active); in assay [8] it was 372 nM (active). Moreover, the Potency in assay [9] was 743 nM (active); in assay [18] it was 1660 nM (active).

As usually defined, the viability is a read-out of living cells in per cent, often relative to untreated cells.
